This is an account of results in PubChem BioAssay (NCI).

Among the test systems are SR leukemia; RPMI-8226 leukemia; OVCAR-8 ovarian; OVCAR-5 ovarian; OVCAR-4 ovarian; SK-OV-3 ovarian; IGROV1 ovarian; OVCAR-3 ovarian; HS 578T breast; T-47D breast; BT-549 breast; MDA-MB-435 melanoma; SW-620 colon; MCF7 breast; HCT-116 colon; HCC-2998 colon; KM12 colon; MDA-MB-468 breast; NCI/ADR-RES ovarian.
What all share (experiment): NCI-60 one-dose screen, 48 h (100 = growth as untreated, 0 = no growth, -100 = all killed)
Conditions in all cases: 10 µM

Each structure is given as a SMILES string. The panel holds about 83,000 compounds, 20% with a hit somewhere; the sample as a whole holds those more often.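 Plates (96-well) were seeded with cells, treated with compound at one concentration, and incubated for 48 hours before percent growth was determined.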 A number with no mark means an inactive call. The source made the active and inactive calls. The calls were made as follows: active = growth percent below 10; inactive = the rest.

Turning to `Cc1ccc2nc(COc3ccc(C(=O)NNC(=S)NC(=O)c4ccccc4)cc3)[nH]c2c1`, the growth is 25.8% in the assay with SR leukemia; 64.9% in the assay on RPMI-8226 leukemia; 42.1% with OVCAR-8 ovarian; 80.2% in the assay on OVCAR-5 ovarian; 57.3% in the assay with OVCAR-4 ovarian; 67.2% in the assay on SK-OV-3 ovarian. Moreover, the growth was 53.4% in the assay on IGROV1 ovarian; 58.2% in the assay with OVCAR-3 ovarian; 60.5% with HS 578T breast; 60.5% in the assay on T-47D breast; 81.8% in the assay with BT-549 breast; 64.3% in the assay on MDA-MB-435 melanoma. Also, the growth is 39.5% in the assay on SW-620 colon; 30.6% in the assay on MCF7 breast; 38.5% in the assay with HCT-116 colon; 66.1% with HCC-2998 colon; 49.4% with KM12 colon; 55.6% with MDA-MB-468 breast.
Turning to `CCOP(=O)(OCC)O[C@H]1CCC(=O)[C@@H]2[C@H]1[C@H]1C[C@@H]3[C@@]4(C)CCCC(C)(C(=O)OC)[C@@H]4CC[C@@]23C=C1C(C)C` (some centres undefined), the growth was 37.5% in the assay on SR leukemia; 21.9% in the assay with RPMI-8226 leukemia; 55.5% in the assay with OVCAR-8 ovarian; 92.7% with OVCAR-5 ovarian; 49.5% in the assay on OVCAR-4 ovarian; 54% in the assay on SK-OV-3 ovarian. Further, the growth is 72.1% in the assay with IGROV1 ovarian; 67.7% in the assay with OVCAR-3 ovarian; 59.5% in the assay with HS 578T breast; 44.3% in the assay with NCI/ADR-RES ovarian; 42.1% with T-47D breast; 54.9% in the assay on BT-549 breast. For the same compound, the growth with MDA-MB-435 melanoma was 52%; with SW-620 colon, 56.1%; in the assay on MCF7 breast it was 33.2%; in the assay with HCC-2998 colon it was 58.9%; with KM12 colon, 50.9%; with MDA-MB-468 breast it was 7.96% (active).
`CCCCSc1nc(Nc2ccc(/C(C)=N/NC(N)=S)cc2)c(C#N)c(-c2ccccc2)n1`: the growth in the assay with SR leukemia is 61.6%; in the assay with RPMI-8226 leukemia it was 47.3%; in the assay with OVCAR-8 ovarian it was 15.1%; in the assay with OVCAR-5 ovarian, 60.4%; in the assay with OVCAR-4 ovarian, 5.32% (active); in the assay on SK-OV-3 ovarian, 108%. For the same compound, the growth in the assay on IGROV1 ovarian is 57.6%; with OVCAR-3 ovarian, 13.4%; in the assay with HS 578T breast, 43.6%; in the assay with NCI/ADR-RES ovarian, 25.3%; in the assay on T-47D breast it was 45.9%; in the assay with BT-549 breast, 31.1%. In addition, the growth in the assay with MDA-MB-435 melanoma is 65.4%; in the assay with SW-620 colon it was 56.8%; in the assay on MCF7 breast it was 30.7%; in the assay with HCC-2998 colon, 53.1%; in the assay on KM12 colon it was 72.4%; in the assay on MDA-MB-468 breast, -28.4% (active).
As for `COc1ccc(-c2cc(C(=O)N=Nc3c(O)[nH]c4ccc(F)cc34)c3ccccc3n2)cc1`, the growth was 22.5% in the assay with SR leukemia; 72.2% in the assay with RPMI-8226 leukemia; 59.1% in the assay with OVCAR-8 ovarian; 88.5% in the assay on OVCAR-5 ovarian; 52% with OVCAR-4 ovarian; 101% with SK-OV-3 ovarian. Moreover, the growth with IGROV1 ovarian was 62.3%; in the assay on OVCAR-3 ovarian, 59.1%; with HS 578T breast it was 74%; with T-47D breast, 75.9%; in the assay with BT-549 breast it was 86.3%; with MDA-MB-435 melanoma it was 65.2%. Further, the growth was 41.1% in the assay with SW-620 colon; 23.6% with MCF7 breast; 39.7% in the assay with HCT-116 colon; 91.1% with HCC-2998 colon; 81.3% with KM12 colon; 44.2% in the assay on MDA-MB-468 breast.
Turning to `C=CCn1c(SCC(=O)Nc2ccc(C(=O)/C=C/c3ccccc3)cc2)nnc1-c1c[nH]c2ccccc12`, the growth with SR leukemia was 31.4%; in the assay with RPMI-8226 leukemia it was 2.87% (active); in the assay on OVCAR-8 ovarian it was 64.7%; with OVCAR-5 ovarian, 102%; in the assay on OVCAR-4 ovarian it was 61.9%; in the assay on SK-OV-3 ovarian, 86.8%. Also, the growth in the assay on IGROV1 ovarian is 42%; with OVCAR-3 ovarian it was 41.4%; with HS 578T breast it was 70.5%; in the assay with T-47D breast, 20.8%; with BT-549 breast, 45.6%; with MDA-MB-435 melanoma, -13.5% (active). The growth in the assay on SW-620 colon was -28.2% (active); in the assay on MCF7 breast it was -67.7% (active); with HCT-116 colon, -52.4% (active); with HCC-2998 colon, -69.4% (active); in the assay with KM12 colon, 6.81% (active); in the assay on MDA-MB-468 breast, -7.8% (active).
Take `Cc1ccc(C(=O)CSc2nnc(-c3c[nH]c4ccccc34)n2-c2ccccc2)cc1`: the growth with SR leukemia was 53%; with RPMI-8226 leukemia, 58.9%; in the assay on OVCAR-8 ovarian, 11.3%; with OVCAR-5 ovarian, 13%; with OVCAR-4 ovarian it was -15.6% (active); with SK-OV-3 ovarian, 24%. Further, the growth in the assay with IGROV1 ovarian is 24.2%; with OVCAR-3 ovarian, 65.2%; with HS 578T breast, -0.727% (active); in the assay with NCI/ADR-RES ovarian, -27.7% (active); in the assay with T-47D breast it was 46.7%; in the assay on MDA-MB-435 melanoma, 38.6%. The growth in the assay with SW-620 colon was 19%; in the assay with MCF7 breast, 12.5%; in the assay on HCT-116 colon, 7.68% (active); in the assay with HCC-2998 colon it was 66.4%; in the assay on KM12 colon it was 51%; in the assay on MDA-MB-468 breast it was 48%.
On to `O=C(CNc1nc(-c2ccccc2)cs1)Nc1ccc(Br)cc1`, for which the growth with SR leukemia is -18.8% (active); with RPMI-8226 leukemia it was -5.37% (active); in the assay with OVCAR-8 ovarian, -5.23% (active); with OVCAR-5 ovarian, -96.3% (active); in the assay on OVCAR-4 ovarian, -49.9% (active); in the assay with SK-OV-3 ovarian, 8.41% (active). Further, the growth in the assay on IGROV1 ovarian is -75.4% (active); with OVCAR-3 ovarian, -77.7% (active); in the assay with HS 578T breast it was 16.6%; in the assay on NCI/ADR-RES ovarian it was -16.7% (active); with T-47D breast, -51.4% (active); in the assay on BT-549 breast, -61.2% (active). For the same compound, the growth was -1.09% (active) in the assay with MDA-MB-435 melanoma; -64.6% (active) in the assay on SW-620 colon; -82.2% (active) with MCF7 breast; -98.1% (active) in the assay on HCC-2998 colon; -68.3% (active) in the assay with KM12 colon; -84.1% (active) with MDA-MB-468 breast.
For `N#Cc1ccc(-c2nn(-c3ccc(C(=O)O)cc3)cc2CNc2ccc(Cl)cc2)cc1`, the growth is 82.8% in the assay with SR leukemia; 66.4% in the assay with RPMI-8226 leukemia; 74.4% with OVCAR-8 ovarian; 111% with OVCAR-5 ovarian; 85.2% in the assay with OVCAR-4 ovarian; 123% with SK-OV-3 ovarian. In addition, the growth with IGROV1 ovarian is 91.5%; in the assay with OVCAR-3 ovarian, 70.3%; with HS 578T breast it was 88.6%; with T-47D breast, 74.3%; with BT-549 breast, 62.6%; in the assay on MDA-MB-435 melanoma, 89.7%. Also, the growth is 87.2% in the assay with SW-620 colon; 70.8% in the assay with MCF7 breast; 53.8% with HCT-116 colon; 89.4% in the assay on HCC-2998 colon; 67% in the assay with KM12 colon; 116% in the assay with MDA-MB-468 breast.
